High-throughput results from PubChem.
Rows were chosen to be rich in hits. Some 1.7% of all compounds tested hit in one or more screens of this group.
GLP-1R inv ag = GLP-1 receptor (human) inverse agonism | Potency, µM (doses to about 38.3 µM), inactives show top-dose activity change, negative = inhibition, most hits filed as inhibitors | HEK293 GLP-1R CRE-luciferase, luminescence, 24 h; GLP-1R form is constitutively active | hit rate 1.6% among 410,000 | P43220; further: on the % scale 0 is the no-effect control and ±100 the full control effect; nearly all actives have a fitted effect of over 55% in size
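Inverse agonists were sought by their lowering of basal cAMP reporter luciferase output in HEK293 cells stably carrying constitutively active human GLP-1R, after 24 h compound treatment.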
PTHR1 agonist = PTHR1 (human) receptor agonism; Q03431; HEK293 GP2 PTHR1 cells, GloSensor cAMP luminescence, 1 h; Potency, µM (highest dose often 115 µM), for the others: at the highest dose activation, hits mostly activators; hit rate 0.075% among 410,000; AID 743266; further: nearly all actives have a fitted effect of over 55% in size
Target sequence (Q03431 whole entry, looked up): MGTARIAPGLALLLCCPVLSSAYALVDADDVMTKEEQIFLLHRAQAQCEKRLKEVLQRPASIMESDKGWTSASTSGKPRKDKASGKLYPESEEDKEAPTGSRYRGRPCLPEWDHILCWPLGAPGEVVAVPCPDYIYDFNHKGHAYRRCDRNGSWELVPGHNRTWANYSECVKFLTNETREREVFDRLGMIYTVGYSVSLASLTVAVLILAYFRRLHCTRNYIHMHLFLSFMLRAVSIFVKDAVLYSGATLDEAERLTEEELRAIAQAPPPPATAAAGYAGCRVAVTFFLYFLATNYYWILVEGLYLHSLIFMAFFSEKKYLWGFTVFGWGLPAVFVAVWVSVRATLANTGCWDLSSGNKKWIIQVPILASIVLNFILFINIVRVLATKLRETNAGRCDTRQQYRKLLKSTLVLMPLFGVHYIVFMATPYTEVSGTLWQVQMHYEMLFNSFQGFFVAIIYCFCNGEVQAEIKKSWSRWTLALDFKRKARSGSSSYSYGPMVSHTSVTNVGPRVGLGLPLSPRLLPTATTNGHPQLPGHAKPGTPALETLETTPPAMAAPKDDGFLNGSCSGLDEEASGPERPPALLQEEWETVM
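HEK-293-derived GP2 cells expressing PTHR1 and a GloSensor cAMP reporter, 3,000/well, plated overnight, given luciferin plus IBMX (each 0.5 mM as added) for 1 h at 37 °C, then compound for 1 h at 37 °C. Luminescence was read after 15 min at room temperature.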
GLP1R cytotox = cytotoxicity in counter-screen for GLP-1R inverse agonists. HEK293 cAMP-luciferase reporter cells, luminescence, 24 h. Potency, µM (highest dose often 38.3 µM), for the others: at the top dose activity change, negative = inhibition, usual class: inhibitors. hit rate 0.13% among 410,000. AID 624418;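 further: loss of luciferase light is scored as toxicity; on the % scale 0 is the no-effect control and ±100 the full control effect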
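1536-well qHTS counterscreen of the MLSMR; 200 cells/uL, 12 h pre-incubation, 23 nL cpd, 24 h at 37 deg C 5% CO2, luciferase detection reagent, 12 min RT, luminescence. Inhibition = undesired.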
GLP1R ag = activates the human GLP-1 receptor; Potency, µM (doses to about 45.6 µM), without a hit: at the highest dose activation, most hits filed as activators; P43220; HEK293 GLP-1R CRE-luciferase, luminescence, 4-6 h; cells express a hypersensitive GLP-1R form; hit rate 0.007% among 380,000; further: % of control where 0% means no effect
An asterisk follows results filed as active; [ ] = dose if it differs, or a comment. The call rests on the fitted dose curve; in most records, active means well fitted curve in the direction sought with a large enough effect; inconclusive means small, poorly fitted or top-dose-only effect, or another doubt; inactive means no such curve, though single readings can be large; an effect the other way counts as inactive or inconclusive. Potency means the concentration at half of the fitted maximal effect.

Results for COc1ccc(CNC(=O)N2CCc3nc(Nc4cc(OC)c(OC)c(OC)c4)ncc3C2)cc1 ?
GLP-1R inv ag: -13.1%; PTHR1 agonist: -25.5%; GLP1R cytotox: -15.3%; GLP1R ag: 0.8%

Results for C/C(=N\Nc1nc(C(C)(C)C)cs1)c1ccccc1 ?
GLP-1R inv ag: 8.91µM*; PTHR1 agonist: -27.1%; GLP1R cytotox: 1.7%; GLP1R ag: -0.5%

Results for CSc1ccc(CCNc2ncnc3onc(-c4ccc(Cl)cc4)c23)cc1 ?
GLP-1R inv ag: inconclusive; PTHR1 agonist: -42.2%; GLP1R cytotox: 8.9%

What do the screens show for `Cc1ccc(NC(=O)c2cc(C)n(-c3cccc(C)c3)c2C)cc1`?
GLP-1R inv ag: 11.2µM*; PTHR1 agonist: -89.6%; GLP1R cytotox: inconclusive; GLP1R ag: -2.0%

Results for CCC(NC(=O)Nc1cccc(C)c1)c1c(-n2cccc2)sc2c1CCN(C)C2 (stereo unspecified) ?
GLP-1R inv ag: 5.3%; PTHR1 agonist: inactive; GLP1R cytotox: 8.3%

What do the screens show for `CN(C)c1ccc(C(C(=O)NC2CCCCC2)N(Cc2ccco2)C(=O)c2snc(C(N)=O)c2N)cc1` (stereo unspecified)?
GLP-1R inv ag: 2µM*; PTHR1 agonist: -2.7%; GLP1R cytotox: inconclusive; GLP1R ag: 5.5%

Results for CCCCC(=O)Nc1ccc(C)c(S(=O)(=O)N2CCCCCC2)c1 ?
GLP-1R inv ag: inconclusive; PTHR1 agonist: -47.6%; GLP1R cytotox: -4.9%; GLP1R ag: 7.2%

Results for O=C(NCCc1ccccc1Cl)c1ccc2c(c1)nc1n2CCCCC1 ?
GLP-1R inv ag: 12.6µM*; PTHR1 agonist: -42.2%; GLP1R cytotox: 5.2%

What do the screens show for `O=C1NC[C@H](CC2CCCCC2)N(CCc2cccc3ccccc23)C1=O`?
GLP-1R inv ag: 14.8%; PTHR1 agonist: -22.4%; GLP1R cytotox: 6.5%; GLP1R ag: 9.4%

How did CC(C)C(NS(=O)(=O)c1c(Cl)cccc1Cl)C(=O)OCC(=O)c1c[nH]c2ccccc12 (stereo unspecified) do in these assays?
GLP-1R inv ag: inconclusive; PTHR1 agonist: -19.6%; GLP1R cytotox: -5.0%; GLP1R ag: -27.5%

Results for c1ccc(-c2cn(-c3ccccc3)c3ncnc(N4CCCCC4)c23)cc1 ?
GLP-1R inv ag: 3.16µM*; PTHR1 agonist: -16.4%; GLP1R cytotox: -5.9%; GLP1R ag: 3.5%

What do the screens show for `CCOC(=O)C1(CCCc2ccccc2)CCN(Cc2ccn[nH]2)CC1`?
GLP-1R inv ag: 4.47µM*; PTHR1 agonist: inactive; GLP1R cytotox: 14.0%; GLP1R ag: 12.5%

Results for CCn1c(=S)sc2c(=O)n(CC(=O)Nc3cccc(Cl)c3)c(C)nc21 ?
GLP-1R inv ag: 7.94µM*; PTHR1 agonist: -14.3%; GLP1R cytotox: inconclusive; GLP1R ag: -1.0%

What do the screens show for `CC(=O)N(C(C)=O)c1c(C#N)c(C)n(-c2ccccc2)c1C(=O)c1ccccc1`?
GLP-1R inv ag: 5.62µM*; PTHR1 agonist: -11.1%; GLP1R cytotox: -8.3%; GLP1R ag: -12.2%

What do the screens show for `Cc1ccc(C)c(-n2cc(CNCCCn3cccn3)c(-c3ccccc3)n2)c1`?
GLP-1R inv ag: 11.2µM*; PTHR1 agonist: inactive; GLP1R cytotox: 0.6%; GLP1R ag: -0.3%

What do the screens show for `CCN(C(=O)Cn1c(=O)n(Cc2ccc3c(c2)OCO3)c(=O)c2ccc(C(=O)NC3CCCCC3)cc21)c1cccc(C)c1`?
GLP-1R inv ag: -21.9%; PTHR1 agonist: -17.9%; GLP1R cytotox: 0.1%; GLP1R ag: -1.2%

How did CCOc1ccc(CNC(=O)CS(=O)(=O)c2cccc3nsnc23)cc1 do in these assays?
GLP-1R inv ag: -1.0%; PTHR1 agonist: inconclusive; GLP1R cytotox: 13.2%; GLP1R ag: 3.2%

What do the screens show for `CC(C)(C)OC(=O)N(CCc1ccccc1)Cc1ccc(OCc2cccc(NC(=O)C3CC3)c2)cc1`?
GLP-1R inv ag: 7.94µM*; PTHR1 agonist: -41.6%; GLP1R cytotox: 8.6%; GLP1R ag: -2.5%

Results for O=C(NCCCN1CCN(Cc2ccccc2Cl)CC1)Nc1ccccc1 ?
GLP-1R inv ag: -29.7%; PTHR1 agonist: inactive; GLP1R cytotox: -10.5%; GLP1R ag: 14.9%

What do the screens show for `O=C(c1ccccc1)C1N=NCC1c1ccc(Cl)cc1` (stereo unspecified)?
GLP-1R inv ag: 10µM*; PTHR1 agonist: -15.0%; GLP1R cytotox: -6.6%; GLP1R ag: 17.0%

What do the screens show for `O=C(O)c1ccc(/C=N/Nc2ccc(F)cc2F)cc1`?
GLP-1R inv ag: inconclusive; PTHR1 agonist: -36.8%; GLP1R cytotox: 6.5%; GLP1R ag: -17.0%

What do the screens show for `CC(C)(C)OC(=O)N(CCc1ccccc1)Cc1ccc(OCc2cccc(NC(=O)C3CCC3)c2)cc1`?
GLP-1R inv ag: inconclusive; PTHR1 agonist: -17.8%; GLP1R cytotox: 1.4%; GLP1R ag: 4.5%

How did CC1(C(=O)NCc2ccc(F)c(F)c2)Cc2c(-c3cccc(C(F)(F)F)c3)ccnc2O1 (stereo unspecified) do in these assays?
GLP-1R inv ag: 10µM*; PTHR1 agonist: -44.2%; GLP1R cytotox: -23.2%; GLP1R ag: -0.8%

Results for CC(C)CCNC(=O)c1ccc2c(c1)nc1n2CCCCC1 ?
GLP-1R inv ag: 6.31µM*; PTHR1 agonist: -27.6%; GLP1R cytotox: 1.1%

What do the screens show for `C/C(=C(/CCOC(=O)c1ccccc1)SS/C(CCOC(=O)c1ccccc1)=C(\C)N(C=O)Cc1cnc(C)nc1N)N(C=O)Cc1cnc(C)nc1N`?
GLP1R ag: -3.7%

Results for CCN(CCNC(=O)C1CCN(Cc2nc(-c3ccc(Cl)cc3)oc2C)CC1)c1ccccc1 ?
GLP-1R inv ag: 2.51µM*; PTHR1 agonist: -3.4%; GLP1R cytotox: inconclusive; GLP1R ag: -4.9%

Results for CCC1Oc2ccc(Cl)cc2N(CC(=O)NCCc2ccc(Cl)cc2)C1=O (stereo unspecified) ?
GLP-1R inv ag: -3.2%; PTHR1 agonist: -3.3%; GLP1R cytotox: 0.3%

How did O=C(COc1ccccc1)Nc1ccccc1N1CCCCC1 do in these assays?
GLP-1R inv ag: 11.2µM*; PTHR1 agonist: inactive; GLP1R cytotox: 19.8%; GLP1R ag: 4.0%

What do the screens show for `COc1cc2c(cc1NC(=O)Nc1ccccc1)oc1ccccc12`?
GLP-1R inv ag: inconclusive; PTHR1 agonist: inactive; GLP1R cytotox: -20.4%; GLP1R ag: -10.7%

What do the screens show for `Cc1cc(/C=C2\SC(=S)N(C)C2=O)c(C)n1-c1cccc(O)c1`?
GLP-1R inv ag: 2.82µM*; PTHR1 agonist: -29.2%; GLP1R cytotox: 3.1%; GLP1R ag: -3.3%

Results for Cc1ccc(CNC(=O)c2ccc(CSCc3ccccc3Cl)o2)cc1 ?
GLP-1R inv ag: inconclusive; PTHR1 agonist: -7.6%; GLP1R cytotox: 9.0%

What do the screens show for `Cc1c(Cl)cccc1NC(=O)CSc1cc(-c2ccccc2)ncn1`?
GLP-1R inv ag: 2.2%; PTHR1 agonist: -4.0%; GLP1R cytotox: 12.6%
